# Measured values taken from PubChem BioAssay AID1159580 (chemical genetic matrix, 2015).
# In all, about 5,500 compounds went through this assay and about 2,000 (36%) were called active. About 18% were inconclusive and are not listed. The list shows a part of the results. A number with no mark means an inactive call. No stated cut-off is given here; in the data, active means normalized growth mostly below about 0.91 (no sharp cut-off); inconclusive means no clear call, values can overlap the other calls; inactive means mostly above about 0.92.
# Test: chemical genetic growth profiling, strain panel (AID 1159580);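 further: tested at 20 µM; growth read once vehicle control cultures reached saturation at 30 °C; 1 = growth at the plate median or of vehicle wells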
# Settings: S. cerevisiae deletion strains, growth OD
# [1] = locus YDL101C, strain DUN1, stronger effect = lower value
# [2] = locus YGR078C, strain PAC10, stronger effect = lower value
# [3] = locus YHR030C, strain SLT2, stronger effect = lower value
# [4] = locus YJR075W, strain HOC1, stronger effect = lower value
# [5] = locus YMR263W, strain SAP30, stronger effect = lower value
# [6] = locus YMR307W, strain GAS1, stronger effect = lower value
# [7] = locus YNL153C, strain GIM3, stronger effect = lower value
# [8] = locus YNL322C, strain KRE1, stronger effect = lower value
# [9] = locus YPL241C, strain CIN2, stronger effect = lower value
# [10] = locus YAL040C, strain CLN3, stronger effect = lower value
# [11] = locus YCL061C, strain MRC1 (second series), stronger effect = lower value
# [12] = locus YDR363W, strain ESC2, stronger effect = lower value
# [13] = locus YER002W, strain NOP16, stronger effect = lower value
# [14] = locus YNL175C, strain NOP13, stronger effect = lower value
# [15] = locus YNL197C, strain WHI3, stronger effect = lower value
# [16] = locus YNL224C, strain SQS1, stronger effect = lower value
# [17] = locus YOR083W, strain WHI5 (second series), stronger effect = lower value
# [18] = locus YAR019C, strain CDC15, stronger effect = lower value
# [19] = locus YBL105C, strain PKC1, stronger effect = lower value
# [20] = locus YBR135W, strain CKS1, stronger effect = lower value
# [21] = locus YBR136W, strain MEC1, stronger effect = lower value
# [22] = locus YBR160W, strain CDC28, stronger effect = lower value
# [23] = locus YDL017W, strain CDC7, stronger effect = lower value
# [24] = locus YDL028C, strain MPS1, stronger effect = lower value
# [25] = locus YDL108W, strain KIN28, stronger effect = lower value
# [26] = locus YDL132W, strain cdc53, stronger effect = lower value
# [27] = locus YDL214C, strain PRR2, stronger effect = lower value
# [28] = locus YDR052C, strain DBF4, stronger effect = lower value
# [29] = locus YDR054C, strain cdc34, stronger effect = lower value
# [30] = locus YDR226W, strain ADK1, stronger effect = lower value
# [31] = locus YDR477W, strain SNF1, stronger effect = lower value
# [32] = locus YER123W, strain YCK3, stronger effect = lower value
# [33] = locus YER133W, strain GLC7, stronger effect = lower value
# [34] = locus YFL009W, strain cdc4, stronger effect = lower value
# [35] = locus YFL029C, strain CAK1, stronger effect = lower value
# [36] = locus YFR003C, strain YPI1, stronger effect = lower value
# [37] = locus YFR019W, strain FAB1, stronger effect = lower value
# [38] = locus YFR028C, strain CDC14, stronger effect = lower value
# [39] = locus YGR040W, strain KSS1, stronger effect = lower value
# [40] = locus YGR052W, strain FMP48, stronger effect = lower value
# [41] = locus YGR092W, strain DBF2, stronger effect = lower value
# [42] = locus YHR079C, strain IRE1, stronger effect = lower value
# [43] = locus YHR082C, strain KSP1, stronger effect = lower value
# [44] = locus YHR205W, strain SCH9, stronger effect = lower value
# [45] = locus YIL147C, strain SLN1, stronger effect = lower value
# [46] = locus YJL095W, strain BCK1, stronger effect = lower value
# [47] = locus YJL128C, strain PBS2, stronger effect = lower value
# [48] = locus YJL157C, strain FAR1, stronger effect = lower value
# [49] = locus YJR016C, strain ILV3, stronger effect = lower value
# [50] = locus YJR066W, strain TOR1 (second series), stronger effect = lower value
# [51] = locus YJR066W, strain TOR1, stronger effect = lower value
# [52] = locus YKL048C, strain ELM1, stronger effect = lower value
# [53] = locus YKL067W, strain YNK1, stronger effect = lower value
# [54] = locus YKL101W, strain HSL1, stronger effect = lower value
# [55] = locus YKL193C, strain SDS22, stronger effect = lower value
# [56] = locus YKL203C, strain TOR2, stronger effect = lower value
# [57] = locus YLR113W, strain HOG1, stronger effect = lower value
# [58] = locus YLR133W, strain CKI1, stronger effect = lower value
# [59] = locus YLR403W, strain SFP1, stronger effect = lower value
# [60] = locus YML070W, strain DAK1, stronger effect = lower value
# [61] = locus YMR001C, strain CDC5, stronger effect = lower value
# [62] = locus YMR205C, strain PFK2 (second series), stronger effect = lower value
# [63] = locus YMR277W, strain FCP1, stronger effect = lower value
# [64] = locus YNL006W, strain LST8, stronger effect = lower value
# [65] = locus YNL020C, strain ARK1, stronger effect = lower value
# [66] = locus YNL161W, strain CBK1, stronger effect = lower value
# [67] = locus YNL183C, strain NPR1, stronger effect = lower value
# [68] = locus YNL207W, strain RIO2, stronger effect = lower value
# [69] = locus YNL222W, strain SSU72, stronger effect = lower value
# [70] = locus YNL307C, strain MCK1 (second series), stronger effect = lower value
# [71] = locus YOL078W, strain AVO1, stronger effect = lower value
# [72] = locus YOL136C, strain PFK27, stronger effect = lower value
# [73] = locus YOR061W, strain CKA2, stronger effect = lower value
# [74] = locus YOR119C, strain RIO1, stronger effect = lower value
# [75] = locus YOR231W, strain MKK1, stronger effect = lower value
# [76] = locus YOR329C, strain SCD5, stronger effect = lower value
# [77] = locus YPL031C, strain PHO85, stronger effect = lower value
# [78] = locus YPL153C, strain RAD53, stronger effect = lower value
# [79] = locus YPL204W, strain HRR25, stronger effect = lower value
# [80] = locus YPL209C, strain IPL1, stronger effect = lower value
# [81] = locus YPL256C, strain CLN2, stronger effect = lower value
# [82] = locus YPR025C, strain CCL1, stronger effect = lower value
# [83] = locus YPR106W, strain ISR1, stronger effect = lower value
# [84] = locus YPR111W, strain DBF20, stronger effect = lower value
# [85] = strain NNK1, stronger effect = lower value
# [86] = strain TSCII, stronger effect = lower value
smiles,measurement,setting,value
ON=C(c1cccs1)c1cccs1,normalized growth,"locus YAL013W, strain DEP1, stronger effect = lower value",0.947
same,normalized growth,"locus YBR229C, strain ROT2, stronger effect = lower value",0.94
same,normalized growth,[1],0.94
same,normalized growth,"locus YDL134C, strain PPH21, stronger effect = lower value",0.989
same,normalized growth,"locus YDR150W, strain NUM1, stronger effect = lower value",0.921
same,normalized growth,"locus YEL061C, strain CIN8, stronger effect = lower value",0.947
same,normalized growth,[2],0.928
same,normalized growth,[3],0.383 (active)
same,normalized growth,"locus YHR087W, strain rtc3, stronger effect = lower value",0.965
same,normalized growth,"locus YJR043C, strain POL32, stronger effect = lower value",0.944
same,normalized growth,[4],0.927
same,normalized growth,"locus YLR039C, strain RIC1, stronger effect = lower value",0.62 (active)
same,normalized growth,"locus YLR058C, strain SHM2 (second series), stronger effect = lower value",0.959
same,normalized growth,"locus YLR085C, strain ARP6, stronger effect = lower value",0.673 (active)
same,normalized growth,"locus YLR262C, strain YPT6, stronger effect = lower value",0.657 (active)
same,normalized growth,"locus YML094W, strain GIM5, stronger effect = lower value",0.903
same,normalized growth,"locus YMR219W, strain ESC1, stronger effect = lower value",0.963
same,normalized growth,[5],0.957
same,normalized growth,[6],0.657 (active)
same,normalized growth,"locus YNL128W, strain TEP1, stronger effect = lower value",1
same,normalized growth,[7],0.958
same,normalized growth,"locus YNL298W, strain CLA4 (second series), stronger effect = lower value",0.893
same,normalized growth,[8],0.924 (active)
same,normalized growth,"locus YNR030W, strain Alg12, stronger effect = lower value",0.895
same,normalized growth,"locus YOL006C, strain TOP1, stronger effect = lower value",0.896
same,normalized growth,"locus YPL055C, strain LGE1, stronger effect = lower value",0.941
same,normalized growth,[9],0.876
same,normalized growth,"locus YPR135W, strain CTF4, stronger effect = lower value",0.637 (active)
O=C(Nc1ccccc1)c1cc([N+](=O)[O-])ccc1Cl,normalized growth,[10],1.07
same,normalized growth,[11],0.989
same,normalized growth,[12],0.967
same,normalized growth,[13],0.972
same,normalized growth,[2],0.974
same,normalized growth,"locus YGR229C, strain SMI1, stronger effect = lower value",0.996
same,normalized growth,[14],0.996
same,normalized growth,[15],0.969
same,normalized growth,[16],0.976
same,normalized growth,[8],0.999
same,normalized growth,[17],0.958
same,normalized growth,[9],1
O=C(Nc1ccccc1)Nc1ccc(Cl)cc1[N+](=O)[O-],normalized growth,[18],0.977
same,normalized growth,[19],0.973
same,normalized growth,[20],0.976
same,normalized growth,[21],0.977
same,normalized growth,[22],0.964
same,normalized growth,[23],0.975
same,normalized growth,[24],0.974
same,normalized growth,[1],0.987
same,normalized growth,[25],0.988
same,normalized growth,[26],0.962
same,normalized growth,[27],0.917
same,normalized growth,[28],0.968
same,normalized growth,[29],0.97
same,normalized growth,[30],0.968
same,normalized growth,[31],0.947
same,normalized growth,[32],0.92
same,normalized growth,[33],0.959
same,normalized growth,[34],0.961
same,normalized growth,[35],0.977
same,normalized growth,[36],0.989
same,normalized growth,[37],0.933
same,normalized growth,[38],0.974
same,normalized growth,[39],0.938
same,normalized growth,[40],1.01
same,normalized growth,[41],0.932
same,normalized growth,[3],0.721 (active)
same,normalized growth,[42],0.872
same,normalized growth,[43],0.926
same,normalized growth,[44],0.874
same,normalized growth,[45],0.972
same,normalized growth,[46],0.847
same,normalized growth,[47],0.958
same,normalized growth,[48],0.946
same,normalized growth,[49],0.972
same,normalized growth,[50],0.928
same,normalized growth,[51],0.903
same,normalized growth,[52],0.925
same,normalized growth,[53],0.93
same,normalized growth,[54],0.921
same,normalized growth,[55],0.968
same,normalized growth,[56],0.976
same,normalized growth,[57],0.888
same,normalized growth,[58],0.92
same,normalized growth,[59],0.944
same,normalized growth,[60],0.909
same,normalized growth,[61],0.977
same,normalized growth,[62],0.941
same,normalized growth,[63],0.974
same,normalized growth,[64],0.976
same,normalized growth,[65],0.909
same,normalized growth,[66],0.976
same,normalized growth,[67],0.906
same,normalized growth,[68],0.96
same,normalized growth,[69],0.985
same,normalized growth,[70],0.916
same,normalized growth,[71],0.97
same,normalized growth,[72],0.892
same,normalized growth,[73],0.956
same,normalized growth,[74],1.01
same,normalized growth,[75],0.835
same,normalized growth,[76],0.978
same,normalized growth,[77],0.948
same,normalized growth,[78],0.942
same,normalized growth,[79],0.925
same,normalized growth,[80],0.975
same,normalized growth,[81],0.809 (active)
same,normalized growth,[82],0.979
same,normalized growth,[83],0.975
same,normalized growth,[84],0.963
same,normalized growth,[85],0.952
same,normalized growth,[86],0.965
O=[N+]([O-])c1cc(Cl)cc([N+](=O)[O-])c1Nc1ccccc1,normalized growth,[18],0.924
same,normalized growth,[19],0.927
same,normalized growth,[20],0.916
same,normalized growth,[21],0.923
same,normalized growth,[22],0.918
same,normalized growth,[23],0.937
same,normalized growth,[24],0.925
same,normalized growth,[1],0.919
same,normalized growth,[25],0.935
same,normalized growth,[26],0.91
same,normalized growth,[27],0.986
same,normalized growth,[28],0.94
same,normalized growth,[29],0.893
same,normalized growth,[30],0.934
same,normalized growth,[31],0.949
same,normalized growth,[32],0.975
same,normalized growth,[33],0.977
same,normalized growth,[34],0.917
same,normalized growth,[35],0.929
same,normalized growth,[36],0.938
same,normalized growth,[37],0.963
same,normalized growth,[38],0.942
same,normalized growth,[39],0.963
same,normalized growth,[40],1.1
same,normalized growth,[41],0.89
same,normalized growth,[3],0.824 (active)
same,normalized growth,[42],0.976
same,normalized growth,[43],0.997
same,normalized growth,[44],0.965
same,normalized growth,[45],0.933
same,normalized growth,[46],0.921
same,normalized growth,[47],0.916
same,normalized growth,[48],0.957
same,normalized growth,[49],0.936
same,normalized growth,[50],0.946
same,normalized growth,[51],0.969
same,normalized growth,[52],0.93
same,normalized growth,[53],0.982
same,normalized growth,[54],0.96
same,normalized growth,[55],0.932
same,normalized growth,[56],0.989
same,normalized growth,[57],0.923
same,normalized growth,[58],0.954
same,normalized growth,[59],0.992
same,normalized growth,[60],0.987
same,normalized growth,[61],0.929
same,normalized growth,[62],0.998
same,normalized growth,[63],0.936
same,normalized growth,[64],0.926
same,normalized growth,[65],0.928
same,normalized growth,[66],0.92
same,normalized growth,[67],0.992
same,normalized growth,[68],0.935
same,normalized growth,[69],0.936
same,normalized growth,[70],0.943
same,normalized growth,[71],0.922
same,normalized growth,[72],0.981
same,normalized growth,[73],0.968
same,normalized growth,[74],1.03
same,normalized growth,[75],0.962
same,normalized growth,[76],0.926
same,normalized growth,[77],0.948
same,normalized growth,[78],0.965
same,normalized growth,[79],0.946
same,normalized growth,[80],0.933
same,normalized growth,[81],0.972
same,normalized growth,[82],0.922
same,normalized growth,[83],0.949
same,normalized growth,[84],0.934
same,normalized growth,[85],0.954
same,normalized growth,[86],0.915
O=C1NC(=O)C(c2ccccc2[N+](=O)[O-])=C1Nc1ccc(O)c(Cl)c1,normalized growth,[10],0.951
same,normalized growth,[11],0.974
same,normalized growth,[12],0.964
same,normalized growth,[13],0.98
same,normalized growth,[4],1
same,normalized growth,[5],0.99
same,normalized growth,[6],1.04
same,normalized growth,[7],0.971
same,normalized growth,[14],0.953
same,normalized growth,[15],0.981
same,normalized growth,[16],0.996
same,normalized growth,[17],0.943
same,normalized growth,[9],0.982
